Screening results (PubChem BioAssay)
HCV NS3h FP = HCV NS3 helicase inhibitors, primary screen, biochemical, fluorescence polarization, ChemBridge library | Hepatitis C virus NS3 helicase | NS3h Cy5-dT15 DNA binding | inhibition, % at 100 µM | actives 1.6% (n = 16,000) | AID 687043, 2013;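 active = inhibition above the average over every tested compound plus 3 SD, cut at about 40% in these data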
Cy5 interf NS3h = Cy5 fluorescence quenchers or enhancers, artefact control for HCV NS3 helicase inhibitor project, biochemical, ChemBridge library, Cy5 readout | Cy5-dT15 DNA with NS3h, fluorescence interference; actives lie on both sides; signal over control mean, under 1 quenches | fluorescence interference ratio at 100 µM | actives 6% (n = 16,000) | AID 720488, 2013;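 active = compound fluorescence over control fluorescence at most 0.8, a quencher, or at least a set upper limit, an enhancer; inactive = ratio between 0.8 and the set upper limit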
NS3h confirm = HCV NS3 helicase inhibitors, retest, confirmation, biochemical, fluorescence polarization, ChemBridge library | actives 20% (n = 240) | inhibition, % at 100 µM | shares compounds with HCV NS3h FP | NS3h binding to Cy5-dT15 DNA | AID 720485, 2013;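 active = percent inhibition of 50% or more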
SSB-DNA FP CB = E. coli SSB-DNA binding inhibitors, counter-screen for HCV NS3 helicase inhibitor project, biochemical, fluorescence polarization, selected ChemBridge compounds; inhibition, % at 100 µM; shares compounds with HCV NS3h FP; E. coli SSB binding Cy5-dT15; actives 40% (n = 240);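 active = inhibition of at least 50%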;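 note: displacers lower Cy5 polarization so higher inhibition means more SSB displaced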
Target sequence (P0AGE0 whole entry, looked up): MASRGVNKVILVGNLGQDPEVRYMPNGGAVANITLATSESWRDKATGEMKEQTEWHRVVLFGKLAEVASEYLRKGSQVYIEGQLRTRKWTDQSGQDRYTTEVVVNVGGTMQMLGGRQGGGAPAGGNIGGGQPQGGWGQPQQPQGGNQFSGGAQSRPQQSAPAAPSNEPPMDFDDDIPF
Cy5 SSB interf = Cy5 fluorescence interference with SSB-bound oligo, artefact control for HCV NS3 helicase inhibitor project, biochemical, E. coli SSB, selected ChemBridge compounds; AID 720487, 2013; Cy5-dT15/E. coli SSB fluorescence interference; actives lie on both sides; fluorescence interference ratio at 100 µM; actives 8% (n = 240); shares compounds with HCV NS3h FP;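 active = fluorescence interference ratio at or above 1.2, signal boosting, or at or below 0.8, signal quenching; inactive = ratio between 0.8 and 1.2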;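 note: ratio of compound well signal to mean negative control signal so 1 means no effect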
Cy5 fluor confirm = Cy5-DNA-NS3h complex fluorescence interference, confirmation, artefact control for HCV NS3 helicase inhibitor project, biochemical, ChemBridge library. shares compounds with HCV NS3h FP. Cy5-dT15 DNA/NS3h fluorescence interference counterscreen. fluorescence interference ratio at 100 µM, hits read low. actives 44% (n = 240). AID 720489, 2013;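 active = fluorescence interference ratio at or below 0.8 quencher or at or above a set limitenhancer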;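 note: ratio of compound fluorescence to mean of negative controls so 1 means no interference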
Numbers without * were called inactive. Hits are enriched below; roughly 6.8% of the tested compounds scored in any of these assays.

Cc1cc(OCc2ccccc2)c2c3c(c(=O)oc2c1)CCC3 was read as HCV NS3h FP 8.7 and Cy5 interf NS3h 1.08.
For CSc1ccc(CN2CCN(Cc3ccc(Br)cc3)CC2)cc1 the results were HCV NS3h FP -3.9 and Cy5 interf NS3h 1.01.
`Cc1ccc(N2C(=O)NC(=O)/C(=C/c3ccc(-c4cccc(C(=O)O)c4)o3)C2=O)cc1` gave HCV NS3h FP 50.2*, Cy5 interf NS3h 1.06, NS3h confirm 89.1*, SSB-DNA FP CB 69.7*, Cy5 SSB interf 0.845 and Cy5 fluor confirm 0.902.
`O=C1CC(=O)N(c2ccc(Cl)c(Cl)c2)C(=S)N1` gave HCV NS3h FP 18.6 and Cy5 interf NS3h 0.619*.
For Cc1ccc(N2C(=O)/C(=C/c3ccc(-c4ccc(C(=O)O)cc4)o3)C(=O)NC2=S)cc1 the results were HCV NS3h FP 50.3*, Cy5 interf NS3h 0.994, NS3h confirm 44.6, SSB-DNA FP CB 62.4*, Cy5 SSB interf 0.85 and Cy5 fluor confirm 0.93.
For Cc1cc(-c2ccc(C=C3C(=O)NC(=S)NC3=O)o2)cc([N+](=O)[O-])c1C the results were HCV NS3h FP 16.6 and Cy5 interf NS3h 0.927.
`O=c1oc2ccccc2c(O)c1C(c1cccc(F)c1)c1c(O)c2ccccc2oc1=O` gave HCV NS3h FP 0.9 and Cy5 interf NS3h 0.946.
For Cc1cc(OCC(N)=O)c2c3c(c(=O)oc2c1)CCC3 the results were HCV NS3h FP 15.5 and Cy5 interf NS3h 1.16.
For COc1cccc(CN2CCN(Cc3ccc(C)cc3)CC2)c1 the results were HCV NS3h FP -7.7 and Cy5 interf NS3h 1.06.
Cc1ccc(-c2ccc(C=C3C(=O)NC(=S)NC3=O)o2)cc1[N+](=O)[O-] was read as HCV NS3h FP 41.8* and Cy5 interf NS3h 0.925.
Screening O=C(CNS(=O)(=O)c1ccccc1)Nc1ccc(Br)cc1C(=O)c1ccccc1 returned HCV NS3h FP 30.8 and Cy5 interf NS3h 0.998.
CCOc1ccc(NC(=S)NC2CN3CCC2CC3)cc1 (stereo not drawn) was read as HCV NS3h FP -9.4 and Cy5 interf NS3h 0.992.
`O=C1NC(=S)NC(=O)C1CCCC=C(Cl)Cl` gave HCV NS3h FP 29.2, Cy5 interf NS3h 0.982, NS3h confirm 28.8, SSB-DNA FP CB 40.5, Cy5 SSB interf 0.949 and Cy5 fluor confirm 0.986.
For COc1ccc(C=C(C#N)C#N)c(OC)c1 the results were HCV NS3h FP 6.4 and Cy5 interf NS3h 1.04.
O=C1NC(=O)C(=Cc2ccc(-c3ccccc3C(=O)O)o2)C(=O)N1 was read as HCV NS3h FP 67.5*, Cy5 interf NS3h 1.02, NS3h confirm 54.2*, SSB-DNA FP CB 24.8, Cy5 SSB interf 0.978 and Cy5 fluor confirm 0.98.
For CCCCOC(=O)COc1cc(C)cc2oc(=O)c3c(c12)CCC3 the results were HCV NS3h FP 53.6*, Cy5 interf NS3h 1.11, NS3h confirm -3.0, SSB-DNA FP CB 7.8, Cy5 SSB interf 0.963 and Cy5 fluor confirm 0.934.
`O=C1NC(=S)N(c2ccc(Br)cc2)C(=O)/C1=C/c1ccc(-c2ccc(C(=O)O)cc2)o1` gave HCV NS3h FP 13.4 and Cy5 interf NS3h 1.02.
For O=C(NC(Oc1ccccc1Br)C(Cl)(Cl)Cl)c1ccco1 (stereo not drawn) the results were HCV NS3h FP 6.7 and Cy5 interf NS3h 0.934.
O=C1NC(=O)C(=Cc2ccc(-c3cc([N+](=O)[O-])ccc3O)o2)C(=O)N1 was read as HCV NS3h FP 185.2*, Cy5 interf NS3h 1.7*, NS3h confirm 100.0*, SSB-DNA FP CB 100.0*, Cy5 SSB interf 0.905 and Cy5 fluor confirm 1.19.
For Cc1ccc(N2C(=O)CC(=O)NC2=S)cc1 the results were HCV NS3h FP 3.1 and Cy5 interf NS3h 1.04.
`O=C1NC(=O)C(=Cc2ccc(O)c(O)c2)C(=O)N1` gave HCV NS3h FP 34.9 and Cy5 interf NS3h 0.965.
O=[N+]([O-])c1ccc(N2CCNCC2)cc1NCCc1ccccc1 was read as HCV NS3h FP 9.7 and Cy5 interf NS3h 0.783*.
Screening COc1ccccc1C1(CCNCc2ccc(N(C)C)cc2)CCOC(C)(C)C1 (stereo not drawn) returned HCV NS3h FP 5.7 and Cy5 interf NS3h 0.995.
`O=C1NC(=O)N(Cc2ccccc2)C(=O)/C1=C/c1ccc2c(c1)OCO2` gave HCV NS3h FP 8.0 and Cy5 interf NS3h 0.896.
For C=CCn1c(C)c(C=C2C(=O)NC(=S)NC2=O)c2ccccc21 the results were HCV NS3h FP 13.6 and Cy5 interf NS3h 0.998.
`O=[N+]([O-])c1ccc(NCCOc2cccc3ccccc23)c2ncccc12` gave HCV NS3h FP 7.8 and Cy5 interf NS3h 0.752*.
For CCN1C(=O)C(=Cc2ccc(N(CC)CC)cc2)C(=O)N(CC)C1=S the results were HCV NS3h FP 54.6*, Cy5 interf NS3h 1.98*, NS3h confirm 28.8, SSB-DNA FP CB 6.6, Cy5 SSB interf 1.18 and Cy5 fluor confirm 1.4*.
CCN(CC)CCNC(=O)CN1CCCC1=O was read as HCV NS3h FP -7.4 and Cy5 interf NS3h 0.955.
Screening O=C1NC(=O)C(=Cc2ccccc2OCc2ccccc2Cl)C(=O)N1 returned HCV NS3h FP 56.0*, Cy5 interf NS3h 0.584*, NS3h confirm 24.5, SSB-DNA FP CB 28.4, Cy5 SSB interf 0.925 and Cy5 fluor confirm 0.733*.
For O=C(Nc1cccc2ccccc12)NC1CN2CCC1CC2 (stereo not drawn) the results were HCV NS3h FP -0.6 and Cy5 interf NS3h 1.07.
`CN(C)c1ccc(C=C2C(=O)NC(=S)N(c3ccccc3F)C2=O)cc1` gave HCV NS3h FP 34.5 and Cy5 interf NS3h 0.996.
Cc1ccc(C=C2C(=O)N(C)C(=O)N(C)C2=O)o1 was read as HCV NS3h FP 10.1 and Cy5 interf NS3h 0.995.
CC(C)Oc1ccc(Br)cc1C=C1C(=O)NC(=O)NC1=O was read as HCV NS3h FP 15.4 and Cy5 interf NS3h 1.07.
COC(=O)c1ccc(-c2ccc(C=C3C(=O)NC(=S)NC3=O)o2)cc1 was read as HCV NS3h FP 18.5 and Cy5 interf NS3h 1.06.
CN1C(=O)C(=Cc2ccc(-c3cccc(C(=O)O)c3)o2)C(=O)N(C)C1=O was read as HCV NS3h FP 31.7 and Cy5 interf NS3h 0.972.
Screening Cc1ccc(N2C(=O)CC(=O)N(C)C2=S)cc1 returned HCV NS3h FP -2.8 and Cy5 interf NS3h 1.03.
